Bioassay records as filed in PubChem BioAssay.
ELG1 DNA repair: qHTS screen for small molecules that inhibit ELG1-dependent DNA repair in human embryonic kidney (HEK293T) cells expressing luciferase-tagged ELG1. Potency, µM (series often up to 46.1 µM), for inactives: top-dose activity change, negative = inhibition, actives largely listed as inhibitors. AID 504467, 2011. actives 2.3% (n = 330,000). HEK293T ELG1-luciferase reporter, luminescence, 16 h; DNA damage induced by 5-fluorouridine; note: potency is the fitted concentration of half-maximal effect; nearly all actives have a fitted effect of over 55% in size
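Reporter activity after DNA damage by 5-fluorouridine is monitored. Compound-treated cells incubate 16 hr at 37 °C, then ONE-Glo is added for 30 min before luminescence reading.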
DT40 TDP1 CPT: qHTS for Inhibitors of human tyrosyl-DNA phosphodiesterase 1 (TDP1): qHTS in cells in presence of CPT; chicken DT40 Tdp1-/-;hTDP1 cells + 20 nM CPT, ATP luminescence, 48 h; Potency, µM (highest dose often 46.2 µM), for the others: at the top dose activity change, negative = growth inhibition, most hits filed as inhibitors; actives 12% (n = 420,000); AID 686979, 2013; note: potency is the fitted concentration of half-maximal effect; nearly all actives have a fitted effect of over 55% in size
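Chicken DT40 Tdp1-/- cells stably complemented with human TDP1 were seeded at 400 cells/well in medium containing 20 nM camptothecin, exposed to pin-transferred compounds, and grown at 37 °C for at least 48 hr. Viability was read as ATP luminescence.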
TDP1 cell noCPT: qHTS for Inhibitors of human tyrosyl-DNA phosphodiesterase 1 (TDP1): qHTS in cells in absence of CPT. DT40 Tdp1-/- hTDP1 cells, no CPT, ATP luminescence, 48 h. Potency, µM (series often up to 46.2 µM), inactives show at the top dose activity change, negative = growth inhibition, hits mostly inhibitors. actives 15% (n = 420,000). AID 686978, 2013; note: potency is the fitted concentration of half-maximal effect; nearly all actives have a fitted effect of over 55% in size
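Camptothecin absent (DMSO only). Human TDP1-complemented DT40 knockout cells, 400 cells/well, 37 °C for minimum 48 hr; ATP measured via CellTiter-Glo, 30 min dark incubation, luminescence.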
IL-1B inflam inh: qHTS for Inhibitors of Inflammasome Signaling: IL-1-beta AlphaLISA Primary Screen; THP-1 LPS/ATP IL-1B secretion, AlphaLISA, 16 h; active compounds read low; activity change, % at 57.5 µM; actives 4.7% (n = 360,000); AID 743279, 2014; in the data active = activity change below about -50%; inconclusive = mostly about -30% to -49%
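Secreted IL-1B measured by AlphaLISA bead assay after 16 h compound exposure of THP-1 cells; compounds (final up to 57.5 uM) added 1 h before LPS (250 ng/mL) and ATP (1.25 mM) stimulation; lower signal means less secretion.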
Giardia killer: Small Molecules that selectively kill Giardia lamblia: qHTS | Giardia lamblia trophozoite viability | activity change, % at 7.66 µM, hits read low | actives 0.15% (n = 340,000); in the data active = activity change below about -80%; inconclusive = between about -30% and that limit;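 note: parasites exposed to compound for two days anaerobically before the ATP read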
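Each well holds 100 Giardia trophozoites and compound. After two days (48 hrs) at 37 deg C in anaerobic conditions, ATP is quantified by luminescence.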
TDP1 inh: qHTS Assay for Inhibitors of Tyrosyl-DNA Phosphodiesterase (TDP1); Potency, µM (top dose mostly 130 µM), for the others: at the top dose activity change, negative = inhibition, actives largely listed as inhibitors; Tyrosyl-DNA phosphodiesterase 1 (Homo sapiens), Q9NUW8; recombinant TDP1, AlphaScreen DNA substrate cleavage; AID 485290, 2010; actives 0.28% (n = 350,000); note: potency is the fitted concentration of half-maximal effect; nearly all actives have a fitted effect of over 40% in size
Target sequence (Q9NUW8 whole entry, looked up): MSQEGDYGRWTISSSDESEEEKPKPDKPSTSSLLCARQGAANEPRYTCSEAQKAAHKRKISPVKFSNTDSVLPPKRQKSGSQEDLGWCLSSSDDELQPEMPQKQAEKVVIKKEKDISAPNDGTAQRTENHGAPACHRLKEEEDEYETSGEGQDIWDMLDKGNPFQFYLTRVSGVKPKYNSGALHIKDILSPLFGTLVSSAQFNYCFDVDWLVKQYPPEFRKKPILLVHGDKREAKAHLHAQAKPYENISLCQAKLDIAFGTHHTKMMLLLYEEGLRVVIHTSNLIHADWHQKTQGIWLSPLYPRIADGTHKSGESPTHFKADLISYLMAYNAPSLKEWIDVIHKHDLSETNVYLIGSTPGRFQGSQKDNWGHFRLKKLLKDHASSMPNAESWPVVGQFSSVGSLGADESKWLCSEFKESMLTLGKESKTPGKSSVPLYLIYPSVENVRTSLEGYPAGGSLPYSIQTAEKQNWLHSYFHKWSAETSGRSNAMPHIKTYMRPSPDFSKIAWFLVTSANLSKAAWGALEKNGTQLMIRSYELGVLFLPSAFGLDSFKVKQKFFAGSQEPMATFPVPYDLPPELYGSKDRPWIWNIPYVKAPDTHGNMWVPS
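Signal: AlphaScreen proximity between streptavidin donor and anti-FITC acceptor beads on intact substrate. Reaction: Tdp1 1 nM, substrate 15 nM final, 5 min RT after 15 min compound preincubation.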
Starred values were filed as active, the others as inactive; ? = inconclusive; / = no result shown; [ ] = another dose, or the depositor's remark. Only some compounds are listed: those with a hit (about 19% of all), similar ones and a draw of the others. Unless noted, calls come from the whole dose curve; as a rule, active = well fitted curve in the direction sought with a large enough effect; inconclusive = small, poorly fitted or top-dose-only effect, or another doubt; inactive = no such curve, though single readings can be large; an effect the other way counts as inactive or inconclusive. % is set by controls: 0 for no effect and ±100 for the full control effect.

SMILES	ELG1 DNA repair	DT40 TDP1 CPT	TDP1 cell noCPT	IL-1B inflam inh	Giardia killer	TDP1 inh
S=c1sc2c(N3CCN(Cc4ccccc4)CC3)ncnc2n1-c1ccccc1	-7.0%	16.4µM*	23.1µM*	-0.4	-19.5	5.6%
CCOc1ccc2nc(NC(=O)CSC3=NCCS3)sc2c1	-0.6%	23.1µM*	?	-92.1*	-10.7	0.0%
Cc1cc(NC(=O)CSCC(=O)Nc2cc(C(F)(F)F)ccc2N2CCOCC2)no1	3.9%	-16.9%	3.5%	-14.2	11.3	-0.1%
N#C/C(=C(/O)CN1CCN(c2ccccc2F)CC1)c1nc(-c2ccc(Cl)cc2)cs1	-20.5%	20.6µM*	?	-11.4	8.6	7.9%
Cc1ccc(S(=O)(=O)c2nc(-c3ccc(F)cc3)oc2N2CCN(c3ccccc3)CC2)cc1	/	?	18.4µM*	/	/	1.2%
CCCn1c(C2CC(=O)N(c3ccc(C)cc3)C2)nc2ccccc21 (configuration not stated)	-15.1%	-20.3%	0.1%	1.8	-7.6	0.0%
O=C(Nc1c2c(nn1-c1ccc(Cl)cc1)CS(=O)(=O)C2)c1ccccc1F	/	?	?	/	/	7.8%
Cc1ccc(C2c3c(-c4ccccc4O)n[nH]c3C(=O)N2CCCO)cc1 (configuration not stated)	/	18.4µM*	29.1µM*	/	/	7.4%
Cc1cccc(OCC(=O)Nc2ccc3c(c2)nc(CCN2CCC(C)CC2)n3C)c1	3.2%	?	?	-64.4*	-11.2	2.0%
COc1ccccc1OC(C)C(=O)Nc1ccccc1C(=O)NCc1cccnc1 (configuration not stated)	-13.5%	-10.4%	-5.3%	-3.8	-3.4	/
COc1ccc(S(=O)(=O)N2CCCCC2)cc1NC(=O)c1ccc([N+](=O)[O-])o1	?	14.6µM*	20.6µM*	/	-94.9*	1.6%
COc1ccc(-c2nc3cc(C)c(Br)c(C)n3c2Cc2ccccc2)cc1OC	/	?	?	21.0	/	/
O=C(NCCc1ccccn1)c1cnn(-c2ncc3c(n2)-c2ccccc2CC3)c1C1CC1	/	-12.6%[9.04 µM]	?	/	/	/
CN(C)c1ccc(SC#N)cc1	18.3µM*	-4.4%	-23.2%	-99.4*	6.9	0.0%
C/C(N)=C(/C#N)C(=O)CSc1nnc(SCc2ccc(Cl)cc2)s1	?	13µM*	16.4µM*	-1.2	-25.6	/
COc1ccc(OC)c(/C=N/n2c(C)nc3ccccc3c2=O)c1	/	-4.7%	-27.3%	7.9	2.4	/
N#CC(C(=O)NCc1ccco1)c1nc2ccccc2nc1N1CCOCC1 (configuration not stated)	?	?	?	-13.9	1.6	11.9%
O=C(Nc1ccc(Br)cc1)c1ccc(F)c(S(=O)(=O)NC2CCCCCC2)c1	/	2.91µM*	1.64µM*	/	2.8	5.2%
CCCCCCCN1C/C=C\C(c2ccc(OC)cc2)N(Cc2ccc(F)cc2)C(=O)[C@H]1Cc1ccccc1 (some centres not stated)	5.0%	?	18.4µM*	3.8	7.9	1.2%
CCOC(=O)c1sc2nc(C)nc(N3CCN(c4ncccn4)CC3)c2c1C	?	?	14.6µM*	-3.0	-5.7	-5.5%
CCC(C)[C@H](N)c1nnc(SCC(=O)c2ccc(Cl)cc2)o1 (some centres not stated)	-2.6%	3.98µM*	7.08µM*	-5.3	24.0	7.0%
COc1ccc(-c2nc3ccccc3s2)cc1NC(=O)c1ccc(F)cc1	/	?	?	/	/	3.2%
O=S(=O)(c1cccc(F)c1)N1CCN(c2ncnc3scc(-c4ccc(F)cc4)c23)CC1	?	14.6µM*	11.6µM*	-11.0	-12.7	0.3%
COc1ccc(OC)c(-n2c(=O)[nH]c3cc(C(=O)NCCc4ccc(OC)c(OC)c4)ccc3c2=O)c1	/	-27.6%	?	/	/	5.9%
CC(C)c1ccc(NC(=O)CSc2nc(=O)n(CCCN3CCOCC3)c3c2CCCC3)cc1	-23.5%	?	?	-9.9	-0.6	/
SMILES	ELG1 DNA repair	DT40 TDP1 CPT	TDP1 cell noCPT	IL-1B inflam inh	Giardia killer	TDP1 inh
O=C(c1ccc(S(=O)(=O)N2CCCCC2)cc1)N1CCN=C1SCc1cccnc1	?	16.4µM*	?	1.4	-27.0	-2.0%
CCSc1nnc(NC(=O)c2nc(S(=O)(=O)Cc3ccc(F)cc3)ncc2Cl)s1	-23.9%	13µM*	10.3µM*	-103.2*	1.8	4.3%
CCCCn1c(=N)n(CC(O)COc2cccc(C)c2)c2ccccc21 (configuration not stated)	?	11.6µM*	13µM*	-94.3*	-1.4	0.0%
COC(=O)C/C=N/N=C1/NC(=O)/C(=C/C(=O)O)S1	2.2%	-13.5%	-7.3%	12.8	-8.6	/
CN(C)c1ccc(Nc2cc(Cl)ncn2)cc1	?	?	-12.8%	8.4	-7.8	/
COc1ccc(CCNC(=O)C(=O)NCC(c2ccco2)S(=O)(=O)c2ccccc2)cc1 (configuration not stated)	/	-13.9%	-13.3%	/	/	2.6%
COC(=O)c1c(C)[nH]c(C(=O)/C=C/c2ccc(C)cc2)c1C	?	-15.7%	-2.9%	14.0	-13.1	4.8%
CCOc1ccc(N=C/C=C/c2ccccc2)c(O)c1	?	18.4µM*	18.4µM*	-5.9	1.9	1.4%
